Compound activity from PubChem BioAssay.
NS1 function inh: influenza NS1 inhibition; Potency, µM (titrated, usually from 46.1 µM); AID 2326; hit rate 0.4% among 270,000; calls by dose curve; note: actives are rising curves; nearly all actives have a fitted effect of over 50% in size
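Read-out: OD600 growth recovery of NS1-expressing budding yeast. Cells grown overnight at 30C in -URA glucose medium, washed, resuspended and diluted 1:100 in 2% galactose assay medium, pH 6.0. Same strain lacking NS1 served as positive control.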
Shiga inhibitor: blocks Shiga toxin action in Vero cells; Vero cells, Shiga toxin protein synthesis inhibition reporter; inhibition, % at 38.7 µM; hit rate 9.2% among 290,000; in the data active = inhibition mostly above about 28%, no sharp cut-off; inactive = mostly below about 43%
Pf growth 96h: P. falciparum growth inhibition at 96 hour, primary screen for plastid delayed-death inhibitors | P. falciparum luciferase reporter growth, 96 h | Potency, µM (titrated, usually from 28.7 µM), usual class: inhibitors | hit rate 6.9% among 320,000 | AID 504834
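Delayed-death screen, second-generation endpoint: infected erythrocytes, 2% hematocrit, 0.05% parasitemia final; 96 hours at 37 C, 5% CO2; luciferase detection reagent; luminescence decrease equals reduced growth.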
Pf growth 48h: inhibits P. falciparum growth in the first generation, 48 h; hit rate 5.9% among 310,000; AID 504832; P. falciparum luciferase growth in erythrocytes, 48 h; Potency, µM (top dose mostly 28.7 µM), most hits filed as inhibitors
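Erythrocytes infected with P. falciparum carrying an integrated firefly luciferase reporter (2% hematocrit, 0.1% parasitemia final) were exposed to compounds in RPMI 1640 with 0.5% Albumax at 37 C, 5% CO2. Growth inhibition was scored as reduced luminescence.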
CHX counter: counter-screen hit for Shiga toxin inhibitors, cycloheximide. cell reporter, cycloheximide protein synthesis inhibition counterscreen. max response, %. hit rate 12% among 300,000; in the data active = max response mostly above about 13%, no sharp cut-off; inactive = mostly below about 14%; note: read at 38.3 µM for the half of the compounds with a filed dose
SARS PLpro yeast: SARS-CoV PLP inhibition in yeast; hit rate 0.19% among 330,000; S. cerevisiae expressing SARS-CoV PLpro, growth rescue; Potency, µM (series often up to 32.9 µM), hits mostly activators; calls by dose curve; note: nearly all actives have a fitted effect of over 55% in size
Numbers stand for hits; 0 = inactive; ? = inconclusive; - = no result given; [ ] = dose if it differs, or a comment. Sampled rows, rich in hits. Any-hit rate of the full collection: about 21%. Unless noted, calls come from the whole dose curve; as a rule, active = well fitted inhibition curve with a large enough effect; inconclusive = small, poorly fitted or top-dose-only effect, or another doubt; inactive = no such curve, though single readings can be large or run the other way.

SMILES	NS1 function inh	Shiga inhibitor	Pf growth 96h	Pf growth 48h	CHX counter	SARS PLpro yeast
COc1cc(NC(=O)N[C@@H](Cc2c[nH]c3ccccc23)C(=O)O)c(C(=O)O)cc1OC	0	0	0	?	0	0
CC1(C)C(=O)OC(C(=O)c2ccccc2)C2(CCCCC2)C1=O (stereo not drawn)	0	0	?	0	0	0
CCN1C(=O)[C@@H]2C(C(=O)c3cnccn3)=NN[C@@H]2C1=O	0	0	0	0	0	0
Cc1ccc(CNC(=O)Cn2cccc2C(=O)c2ccccc2C)cc1	-	0	0	0	0	0
CC(C)(C)c1[nH]nc2c1C(Cc1ccccc1)C(C#N)=C(N)O2 (stereo not drawn)	0	0	0	10µM	0	0
O=C(O)c1cc(N=Nc2c(O)ccc3ccccc23)cc(C(=O)O)c1	0	0	?	?	0	0
CCOC(=O)N1CCN(S(=O)(=O)c2ccc(C(=O)N(CCN(C)C)c3nc4ccc(Cl)cc4s3)cc2)CC1	0	110.2	0	0	27.4	0
COC(=O)c1ccc(C2N=C(c3cccs3)CC(c3ccccc3O)N2)cc1 (stereo not drawn)	-	100	0	?	38	0
CC(C)(C)Nc1nc2cc([N+](=O)[O-])ccc2o1	0	47.9	0	0	17.3	0
Cc1ccc(-c2cc(C(=O)N/N=C/c3ccc(F)cc3)n[nH]2)o1	0	0	?	0	0	0
O=C(NCc1ccccc1F)C1CCCN1C(=O)NCc1ccccc1 (stereo not drawn)	0	0	0	0	0	0
COc1cccc(NC(=S)NNC(=O)C(C)n2nc(C)c([N+](=O)[O-])c2C)c1 (stereo not drawn)	0	0	?	0	0	0
CCCCCCc1c(C)nc(-n2[nH]c(C)c(CCO)c2=O)[nH]c1=O	0	0	9.28µM	?	0	0
Cc1[nH]c2ccccc2c1C(=O)CSc1nc2ncc(Cl)cc2[nH]1	-	0	0	0	0	0
O=C(NCCc1ccccn1)c1n[nH]c(=O)c2ccccc12	0	0	13µM	0	0	0
CCOc1ccc(C(O)C(CN2CCOCC2)c2ccccc2)cc1 (stereo not drawn)	?	0	10µM	?	0	0
N#CCCN(C(=O)CO/N=C/c1cccc([N+](=O)[O-])c1)c1ccccc1	-	0	?	?	0	0
COc1ccc(C(=O)Nc2sc3c(c2C(N)=O)CCCC3)cc1OC	-	59.9	-	-	42.1	-
O=C(O)CCC(=O)Nc1nc2ccccc2s1	0	0	0	-	0	0
O=C(N/N=C/c1cn(-c2ccccc2)nc1-c1cccnc1)c1cccnc1	-	0	?	?	0	0
COc1ccc(CCn2c(=N)c(S(=O)(=O)c3ccccc3)cc3c(=O)n4ccccc4nc32)cc1	0	0	?	?	0	0
CCN(CCn1cccn1)C(=O)c1cc(COc2ccc(F)cc2Cl)on1	0	0	?	0	0	0
O=C(Cn1nc(C(F)F)cc1C1CC1)NCCC1=CCCCC1	0	0	3.29µM	0	0	0
CCNC(=S)NNC(=O)c1cc(-c2cccc(OCC)c2)nc2ccccc12	0	0	-	?	13.7	0
Cn1c(=O)[nH]c(=O)c2c1nc(N1CCOCC1)n2CC(O)COc1ccc2ccccc2c1 (stereo not drawn)	0	0	6.6µM	0	0	0
SMILES	NS1 function inh	Shiga inhibitor	Pf growth 96h	Pf growth 48h	CHX counter	SARS PLpro yeast
O=C(COC(=O)C1COc2ccccc2O1)Nc1ccccc1OC(F)F (stereo not drawn)	-	-	-	-	-	0
COc1ccc(C(=O)NCc2nnc(SCC(=O)Nc3ccccc3OC)n2C)cc1	0	0	?	0	0	0
O=C(N/N=C/c1cn(-c2ccccc2)nc1-c1cccnc1)c1ccc(F)cc1	-	0	?	?	0	0
CCOC(=O)C1CCCN(C(=O)c2cc3c(OC)c(OC)c(OC)cc3[nH]2)C1 (stereo not drawn)	0	0	0	0	0	0
Cc1[nH]c2ccccc2c1SCc1nnc(SCc2ccc(Cl)cc2)n1C	0	0	?	14.7µM	0	0
CC1(C)CC(NC(=O)c2cc(S(=O)(=O)N3CCOCC3)c(Cl)cc2Cl)CC(C)(C)N1	-	-	?	0	-	0
O=C(N/N=C/c1cn(-c2ccccc2)nc1-c1cc2ccccc2o1)c1cccnc1	0	106.0	?	?	52.5	0
CCCc1cc(C(=O)NNC(=S)Nc2cccc(C)c2)cs1	0	40	0	0	31	0
CCOC(=O)/C(=N\Nc1cc(Cl)ccc1Cl)N1CC(C)OC(C)C1 (stereo not drawn)	0	0	?	?	0	0
COc1ccc2c3c(c(=O)oc2c1)C1O[C@](c2ccsc2)(Cc2ccccc21)O3	0	0	?	?	0	0[6.58 µM]
COc1cccc(/C=N/Nc2ccnc(=O)[nH]2)c1O	0	56.3	0.233µM	0.294µM	25.5	0
O=c1ccccn1CCOc1ccc(Cl)cc1	0	35	0	0	33	0
COc1ccccc1N1CCN(C(=O)C(Cc2ccccc2)NC(=O)C2CCCCC2)CC1 (stereo not drawn)	0	0	0	10µM	0	0
O=C(C1CC(=O)N(c2ccccc2)C1)N1CCN(c2ccccc2F)CC1 (stereo not drawn)	0	0	0	0	0	0
Cc1ccc(NC(=O)CCNS(=O)(=O)c2cccs2)cc1F	0	70	0	0	26	0
CCc1ccccc1Nc1ccc(C(=O)O)cc1N	0	69.2	0	0	36.7	?
C1CCCC(N2CCNCC2)CC1	0	0	2.9µM	0	0	0
Cc1nonc1C(=O)N/N=C/c1ccncc1	0	51	8.3µM	0	29	0
CCCCSc1nc(C)c(CC(=O)O)c(=O)[nH]1	0	0	0	0	0	0
CCc1noc(C)c1C(=O)N1CCN(c2cccc(C)c2C)CC1	-	-	0	?	-	0
COc1ccc(-c2cc(-c3c(O)c(OC)c4occc4c3OC)[nH]n2)cc1	0	78.8	-	-	20.7	0
COc1ccc(C(=O)CCNc2ccc(C)c(Cl)c2)cc1	0	0	0	0	0	0
CCOCCn1c(N2CCN(c3ccccc3)CC2)nc2c1c(=O)[nH]c(=O)n2C	0	0	?	0	21	0
N#Cc1c2c(c(NCc3ccco3)n3c1nc1ccccc13)CCC2	0	0	0.74µM	1µM	0	0
CCCNC(=O)C(Cc1ccc(Cl)cc1)NC(=O)c1ccc(C#N)cc1 (stereo not drawn)	-	-	0	?	-	0
Cc1cc(C(=O)COC(=O)c2ccccc2O)c(C)n1CC1CCCO1 (stereo not drawn)	-	-	0	0	-	0
O=C(O)c1cc2ccccc2c(N=Nc2cccnc2)c1O	0	0	2.94µM	0	0	0
Cc1ccc(NC(=O)c2ccc3c(c2)OCCO3)nc1	-	-	0	0	-	-
CN(C1CCCCC1)S(=O)(=O)c1cccc2nsnc12	0	0	?	0	0	0
